RXFP1 agonist: qHTS Assay for Agonists of the Relaxin Receptor RXFP1; Relaxin receptor 1 (Homo sapiens), Q9HBX9; HEK293T-RXFP1 cAMP TR-FRET, 30 min; response scale: percent of porcine relaxin response, buffer zero; Potency, µM (highest dose often 57.5 µM), for inactives: top-dose activation, actives largely listed as activators; hit rate 0.3% among 370,000; note: potency is the fitted concentration of half-maximal effect; % is set by controls: 0 for no effect and ±100 for the full control effect; nearly all actives have a fitted effect of over 60% in size
Target sequence (Q9HBX9 whole entry, looked up): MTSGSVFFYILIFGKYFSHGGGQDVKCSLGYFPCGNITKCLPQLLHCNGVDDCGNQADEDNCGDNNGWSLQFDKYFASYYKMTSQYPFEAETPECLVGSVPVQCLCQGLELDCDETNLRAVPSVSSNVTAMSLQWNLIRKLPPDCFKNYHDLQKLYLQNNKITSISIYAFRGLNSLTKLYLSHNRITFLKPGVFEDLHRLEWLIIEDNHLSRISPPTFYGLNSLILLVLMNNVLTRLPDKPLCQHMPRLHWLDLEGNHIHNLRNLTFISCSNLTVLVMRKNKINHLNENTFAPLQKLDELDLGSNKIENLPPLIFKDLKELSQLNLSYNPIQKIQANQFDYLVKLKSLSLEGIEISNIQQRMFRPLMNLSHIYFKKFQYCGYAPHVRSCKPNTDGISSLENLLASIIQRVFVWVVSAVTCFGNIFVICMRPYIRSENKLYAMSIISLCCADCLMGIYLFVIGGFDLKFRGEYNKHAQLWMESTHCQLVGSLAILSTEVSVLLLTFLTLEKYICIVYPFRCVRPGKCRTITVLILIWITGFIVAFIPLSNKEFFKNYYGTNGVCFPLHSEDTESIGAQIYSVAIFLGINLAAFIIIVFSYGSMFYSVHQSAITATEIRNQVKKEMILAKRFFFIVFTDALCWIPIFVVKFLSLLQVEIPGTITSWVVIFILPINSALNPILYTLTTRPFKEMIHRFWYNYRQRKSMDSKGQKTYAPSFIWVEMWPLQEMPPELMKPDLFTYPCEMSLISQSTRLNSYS
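Agonist response is measured as cAMP accumulation in an RXFP1-transfected HEK293T line under PDE4 inhibition. Values are scaled between buffer-only and 29 nM porcine relaxin, and EC50s come from standard Hill equation fits.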
CCT chaperon mod: High-Throughput Screening for Modulators of Cytosolic Chaperonin Activity; activity change, % (test concentration not listed), hits read low; purified chaperonin ATPase assay, HTRF ADP detection, 30 min; AID 651819, 2012; hit rate 0.3% among 360,000; in the data active = activity change below about -30%; note: % is set by controls: 0 for no effect and ±100 for the full control effect
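First, chaperonin was dispensed at 40 nM or 20 nM final depending on batch activity. Next, compounds were pinned at 76 uM and ATP added at 10 uM. After 30 min at 37 °C, ADP detection reagents ran 30 min at ambient temperature.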
MmCpn inh: Inhibitors of TCP-1 ring complex (TRiC) of Methanococcus maripaludis (MmCpn): qHTS; Chaperonin Mm-Cpn (Methanococcus maripaludis); purified Mm-Cpn ATPase, ADP Transcreener TR-FRET; Potency, µM (doses to about 76.9 µM), for inactives: top-dose activity, negative = inhibition, most hits filed as inhibitors; hit rate 0.031% among 330,000; AID 504842, 2011; note: potency is the fitted concentration of half-maximal effect; % is set by controls: 0 for no effect and ±100 for the full control effect; nearly all actives have a fitted effect of over 80% in size
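Quantitative HTS used 25 nM Mm-CPN and 10 uM ATP in magnesium/KCl Tris buffer, pH 7.4, with 1 mM DTT. Hydrolysis ran 30 min at 37°C; ADP was read by HTRF.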
gsp antag: qHTS for Antagonists of gsp, the Etiologic Mutation Responsible for Fibrous Dysplasia/McCune-Albright Syndrome: qHTS | hit rate 0.4% among 340,000 | gsp-mutant cells, cAMP HTRF, 30 min | Potency, µM (highest dose often 76.9 µM), inactives show top-dose activity change, negative = inhibition, usual class: inhibitors; calls by dose curve; cell line not stated here;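 note: intracellular cAMP measured with PDE inhibitor Ro 20-1724 present during compound exposure; potency is the fitted concentration of half-maximal effect; % is set by controls: 0 for no effect and ±100 for the full control effect; nearly all actives have a fitted effect of over 65% in size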
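Cells in G418 medium, seeded 16-24 h, 37C; buffer exchange to DPBS + 1 mM CaCl2, 0.5 mM MgCl2, 0.05% BSA; cpds in DMSO + […] (300 uM stock), 30 min 37C; HTRF cAMP detection.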
gsp agonist: qHTS for Agonist of gsp, the Etiologic Mutation Responsible for Fibrous Dysplasia/McCune-Albright Syndrome: qHTS; Potency, µM (series often up to 76.9 µM), for inactives: at the top dose activation (cAMP increase), hits mostly activators; AID 624287, 2012; gsp mutant cells, cAMP HTRF, 30 min; hit rate 0.13% among 340,000; active = well fitted activation curve with a large enough effect; inconclusive = small, poorly fitted or top-dose-only effect, or another doubt; inactive = no such curve, though single readings can be large or run the other way; cell line not stated here;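 note: phosphodiesterase inhibitor Ro 20-1724 added with compounds to block cAMP breakdown; potency is the fitted concentration of half-maximal effect; nearly all actives have a fitted effect of over 60% in size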
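Cells in DMEM/10% FBS with G418 were pretreated with compounds in DMSO plus […] (300 uM stock) for 30 min at 37C. cAMP was measured by HTRF (cAMP-d2 plus anti-cAMP antibody-K) after 30 min at room temperature.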
RXFP1 antagonist: qHTS Assay for Antagonists of the Relaxin Receptor RXFP1. AID 1259400, 2018. hit rate 0.59% among 350,000. Relaxin receptor 1 (Homo sapiens), Q9HBX9. HEK293-RXFP1, relaxin-stimulated cAMP HTRF, 30 min; hits give low values. activity change, negative = inhibition, % at 57.5 µM;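 active = activity change of -60% or lower, but not beyond a set lower limit; inconclusive = change between -60% and -40%, or beyond the set limit; inactive = change above -40%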; note: % is set by controls: 0 for no effect and ±100 for the full control effect
* hit, by the source's call; u = inconclusive; x = no result given; [ ] = remark or other dose. Shown are actives, neighbours in structure and some others; about 1.2% of the full set was active somewhere. Unless noted, calls come from the whole dose curve; as a rule, active = well fitted curve in the direction sought with a large enough effect; inconclusive = small, poorly fitted or top-dose-only effect, or another doubt; inactive = no such curve, though single readings can be large; an effect the other way counts as inactive or inconclusive.

SMILES | RXFP1 agonist | CCT chaperon mod | MmCpn inh | gsp antag | gsp agonist | RXFP1 antagonist
CNS(=O)(=O)c1cn(CC(=O)N2CCN(c3ccc(Cl)cc3)CC2)cc1S(=O)(=O)NC | 8% | x | x | x | x | -17
Cc1cc(OCC(=O)Nc2ccc(N3CCN(C(=O)c4ccco4)CC3)cc2)cc(C)c1Cl | 3% | -1 | -1% | -11% | 20% | -25
CCC1CCCCN1S(=O)(=O)c1ccc(C(=O)Nc2nnc(-c3cccs3)o2)cc1 (stereo not given) | 1% | -1 | -7% | u | 5% | -73*
CC1CCCC(NC(=O)COC(=O)c2ccc([N+](=O)[O-])o2)C1C (stereo not given) | x | -64* | 1% | 1% | 15% | 13
Cc1ccc2nc(SCC(=O)Nc3ccccc3N3CCOCC3)c(C#N)cc2c1 | 21% | 0 | -2% | -6% | 22µM* | 8
COc1ccc(CN2C(=O)c3cccnc3C2=O)cc1S(=O)(=O)N1CCCC(C)C1 (stereo not given) | 7.9µM* | -2 | u | 14% | 7.9µM* | 14
COc1ccc2c(-c3ccc(OCCN4CCOCC4)cc3)c(-c3ccccc3OC)sc2c1 | x | -1 | 32µM* | -1% | x | x
CCOC(=O)Oc1ccc(CCNC(=O)[C@H](CCSC)NC(C)=O)cc1OC(=O)OCC | x | x | x | x | x | -11
COc1ccc(OC)c(CCNC(=O)c2cnn(-c3ccccc3Cl)c2C2CCN(C(=O)OC(C)(C)C)CC2)c1 | 0% | x | x | x | x | -35
O=C(NCCSCc1ccco1)Nc1cc(Cl)cc(Cl)c1 | 1% | 1 | 2% | u | 5% | -71*
CCn1c2ccccc2c2nnc(SCC(=O)NCCOC)nc21 | 10% | -1 | -1% | 4% | 10µM* | 13
CCOC(=O)c1cnc2ccc(C)cc2c1Nc1ccc(N(CC)CC)cc1 | 6% | x | x | x | x | -70*
Cc1ccc(Cl)cc1NC(=O)Nc1nnc(N(C)Cc2ccccc2)s1 | 0% | x | x | x | x | -27
NC(Cc1ccc(Cl)cc1)c1csc(Nc2cc(Oc3ccccc3)ncn2)n1 (stereo not given) | x | 1 | x | x | x | x
CN=c1scc(-c2cccs2)n1/N=C/c1ccc(O)c(O)c1O | 0% | 2 | 0% | -21% | -11% | -63*
COc1cccc(N2CCN(C(=O)CCc3nnc4ccc(N5CCOCC5)nn34)CC2)c1 | 15% | 1 | -2% | 11% | 4% | 6
O=C(c1ccc2c(=O)n3c(nc2c1)CCCCC3)N1CCCCC1 | 2% | -1 | 2% | 5% | 3% | -108*
CC(=O)OC[C@H]1O[C@@H](OC(C)=O)[C@H](OC(C)=O)[C@@H]1OC(C)=O | x | x | x | x | x | 13
O=C1CCC(C(=O)N2CCCC(N3CCN(c4cccc(C(F)(F)F)c4)CC3)C2)=NN1 (stereo not given) | 0% | 1 | -8% | 5% | 4.5µM* | -7
O=C(CCCCCn1c(=S)[nH]c2ccc(N3CCOCC3)cc2c1=O)NCc1ccccc1Cl | u | -3 | 1% | u | -1%[15.4 µM] | -104*
COC(=O)c1cc(Cl)ccc1OC | x | x | x | x | x | 13
Cc1cc2ccc3ccccc3c2cc1CN(C)C | 0% | -1 | 0% | 7% | -5%[15.4 µM] | -107*
Cc1cn(S(=O)(=O)c2ccc(Br)c3ccccc23)cn1 | 22µM* | x | u | x | x | x
CNC(=O)c1c(NC(=O)c2ccco2)sc(C)c1C | -1% | 5 | 0% | 3% | -10%[15.4 µM] | -88*
CC(=O)N1CCCc2cc(S(=O)(=O)N3CCCC(C(=O)N4CCN(c5ccccc5)CC4)C3)ccc21 (stereo not given) | -1% | -1 | 1% | 35µM* | -3% | -4
SMILES | RXFP1 agonist | CCT chaperon mod | MmCpn inh | gsp antag | gsp agonist | RXFP1 antagonist
FC(F)(F)c1ccccc1NC(=S)N1CCCC1 | 1% | -38* | -1% | -15% | -10%[15.4 µM] | 12
Cc1cnc(NC(=O)c2ccc(OCC3CCCO3)cc2)s1 (stereo not given) | -1% | 0 | 0% | 5% | 11%[15.4 µM] | 10
CCCCOCCCNc1ncnc2c1[nH]c1ccccc12 | -3% | -5 | -1% | 7.9µM* | 0% | -3
O=C(CCSc1ccc(Cl)cc1)N1CCN(S(=O)(=O)c2ccccc2)CC1 | 1% | -5 | -1% | -24% | 22% | -4
Cc1ccc(C(=O)NNC(=O)c2cccc(S(=O)(=O)N3CCN(c4ccccc4)CC3)c2)cc1 | 3% | -48* | -1% | 5% | -4% | -4
COc1ccc(-c2sc3ccccc3c2/C=C/c2ccncc2)cc1 | x | 0 | -4% | 11µM* | x | x
O=C(O)C1CCC1 | x | x | x | x | x | 10
O=C(NCCCCc1ccccc1)C1CC(c2cccc(F)c2)=NO1 (stereo not given) | 0% | -34* | 1% | -5% | x | x
COc1ccc(Nc2ncnc3c2cnn3-c2ccc(C)cc2C)cc1 | 5% | x | x | x | x | -23
CN1Cc2cc(C(=O)N3CCC(C4CCNCC4)CC3)ccc2NC(CC(=O)O)C1=O (stereo not given) | x | x | x | x | x | -4
Cc1ccc(NC(=O)CSc2ccc(-c3sc(-c4ccccc4)nc3C)nn2)cc1F | 3% | x | x | x | x | -7
Cn1c(=O)c2c(nc(N3CCOCC3)n2C)n(C)c1=O | 2% | -3 | 2% | -2% | 27% | 2
CCN(CC)C(=O)c1sc(NC(=O)C(C)Sc2nc(-c3ccccc3)cc(C(F)(F)F)n2)c(C(=O)OC)c1C (stereo not given) | 1% | x | x | x | x | -27
CCOc1ncc(F)c(=O)[nH]1 | x | x | x | x | x | 6
CCNC(=O)COC(=O)c1cc(=O)[nH]c2ccccc12 | 1% | -35* | -1% | 9% | 4% | 1
C#CCOCCOCCOCCNc1nc(N2CCN(C(=O)[C@H](CCC(=O)O)n3cc(CN)nn3)CC2)nc(N2CCN(C(=O)[C@H](CCC(=O)O)n3cc([C@@H](N)[C@H](C)CC)nn3)CC2)n1 | x | -33* | 0% | 7% | x | x
Cc1cccc2cc(C#N)c(SCC(=O)NCc3cccs3)nc12 | 13µM* | -4 | -11% | -5% | u | 1
O=c1nc(SCc2c(F)cccc2Cl)nc(-c2ccccc2)[nH]1 | 9% | -31* | 1% | 4% | -36% | 4
COC(=O)c1c(NC(NC(=O)C(C)C)C(Cl)(Cl)Cl)sc2c1CCC2 (stereo not given) | 0% | -3 | -1% | -21% | 1% | -60*
